# Measured values reported in PubChem BioAssay AID1159580 (chemical genetic matrix, 2015).
# Several values for one entry are separate records, joined by “and”; a condition that tells them apart may be missing. Equal values may be shown once. In all, about 5,500 compounds went through this assay and about 2,000 (36%) were called active. Inconclusive results (about 18%) are left out. Cut-off read from the data, not from the text of the source: active = normalized growth mostly below about 0.91 (no sharp cut-off); inconclusive = no clear call, values can overlap the other calls; inactive = mostly above about 0.92. This is one part of the list.
# Assay: chemical genetic growth profiling, strain panel (AID 1159580);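 note: tested at 20 µM; growth read once vehicle control cultures reached saturation at 30 °C; 1 = growth at the plate median or of vehicle wells; lower values mean less growth of the strain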
# Settings: S. cerevisiae deletion strains, growth OD
structure (smiles),measurement,setting,value
CCOC(=O)CSC(=S)NCc1ccc(C)cc1,normalized growth,"locus YAL013W, strain DEP1, stronger effect = lower value",0.822 (active)
same,normalized growth,"locus YAR019C, strain CDC15, stronger effect = lower value",0.956 (inactive)
same,normalized growth,"locus YBL105C, strain PKC1, stronger effect = lower value",0.958 (inactive)
same,normalized growth,"locus YBR135W, strain CKS1, stronger effect = lower value",0.937 (inactive)
same,normalized growth,"locus YBR136W, strain MEC1, stronger effect = lower value",0.955 (inactive)
same,normalized growth,"locus YBR160W, strain CDC28, stronger effect = lower value",0.951 (inactive)
same,normalized growth,"locus YBR229C, strain ROT2, stronger effect = lower value",0.866 (active)
same,normalized growth,"locus YCL061C, strain MRC1, stronger effect = lower value",0.907 (active)
same,normalized growth,"locus YDL017W, strain CDC7, stronger effect = lower value",0.959 (inactive)
same,normalized growth,"locus YDL028C, strain MPS1, stronger effect = lower value",0.947 (inactive)
same,normalized growth,"locus YDL101C, strain DUN1, stronger effect = lower value",0.947 (inactive) and 0.839 (active)
same,normalized growth,"locus YDL108W, strain KIN28, stronger effect = lower value",0.956 (inactive)
same,normalized growth,"locus YDL132W, strain cdc53, stronger effect = lower value",0.928 (inactive)
same,normalized growth,"locus YDL134C, strain PPH21, stronger effect = lower value",0.0516 (active)
same,normalized growth,"locus YDL214C, strain PRR2, stronger effect = lower value",0.95 (inactive)
same,normalized growth,"locus YDR052C, strain DBF4, stronger effect = lower value",0.972 (inactive)
same,normalized growth,"locus YDR054C, strain cdc34, stronger effect = lower value",0.93 (inactive)
same,normalized growth,"locus YDR150W, strain NUM1, stronger effect = lower value",0.787 (active)
same,normalized growth,"locus YDR226W, strain ADK1, stronger effect = lower value",0.946 (inactive)
same,normalized growth,"locus YDR477W, strain SNF1, stronger effect = lower value",0.949 (inactive)
same,normalized growth,"locus YEL061C, strain CIN8, stronger effect = lower value",0.216 (active)
same,normalized growth,"locus YER123W, strain YCK3, stronger effect = lower value",0.933 (inactive)
same,normalized growth,"locus YER133W, strain GLC7, stronger effect = lower value",0.953 (inactive)
same,normalized growth,"locus YFL009W, strain cdc4, stronger effect = lower value",0.944 (inactive)
same,normalized growth,"locus YFL029C, strain CAK1, stronger effect = lower value",0.958 (inactive)
same,normalized growth,"locus YFR003C, strain YPI1, stronger effect = lower value",0.957 (inactive)
same,normalized growth,"locus YFR019W, strain FAB1, stronger effect = lower value",0.957 (inactive)
same,normalized growth,"locus YFR028C, strain CDC14, stronger effect = lower value",0.947 (inactive)
same,normalized growth,"locus YGR040W, strain KSS1, stronger effect = lower value",0.946 (inactive)
same,normalized growth,"locus YGR052W, strain FMP48, stronger effect = lower value",1.01 (inactive)
same,normalized growth,"locus YGR078C, strain PAC10, stronger effect = lower value",0.766 (active)
same,normalized growth,"locus YGR092W, strain DBF2, stronger effect = lower value",0.937 (inactive)
same,normalized growth,"locus YHR030C, strain SLT2, stronger effect = lower value",0.0833 (active) and 0.84 (active)
same,normalized growth,"locus YHR079C, strain IRE1, stronger effect = lower value",0.93 (inactive)
same,normalized growth,"locus YHR082C, strain KSP1, stronger effect = lower value",0.964 (inactive)
same,normalized growth,"locus YHR087W, strain rtc3, stronger effect = lower value",0.86 (active)
same,normalized growth,"locus YHR205W, strain SCH9, stronger effect = lower value",0.872 (inactive)
same,normalized growth,"locus YIL147C, strain SLN1, stronger effect = lower value",0.951 (inactive)
same,normalized growth,"locus YJL095W, strain BCK1, stronger effect = lower value",0.879 (inactive)
same,normalized growth,"locus YJL128C, strain PBS2, stronger effect = lower value",0.954 (inactive)
same,normalized growth,"locus YJL157C, strain FAR1, stronger effect = lower value",0.963 (inactive)
same,normalized growth,"locus YJL187C, strain SWE1, stronger effect = lower value",0.958 (inactive)
same,normalized growth,"locus YJR016C, strain ILV3, stronger effect = lower value",0.954 (inactive)
same,normalized growth,"locus YJR043C, strain POL32, stronger effect = lower value",0.812 (active)
same,normalized growth,"locus YJR066W, strain TOR1 (second series), stronger effect = lower value",0.989 (inactive)
same,normalized growth,"locus YJR066W, strain TOR1, stronger effect = lower value",0.957 (inactive)
same,normalized growth,"locus YJR075W, strain HOC1, stronger effect = lower value",0.82 (active)
same,normalized growth,"locus YKL048C, strain ELM1, stronger effect = lower value",0.944 (inactive)
same,normalized growth,"locus YKL067W, strain YNK1, stronger effect = lower value",0.95 (inactive)
same,normalized growth,"locus YKL101W, strain HSL1, stronger effect = lower value",0.955 (inactive)
same,normalized growth,"locus YKL193C, strain SDS22, stronger effect = lower value",0.948 (inactive)
same,normalized growth,"locus YKL203C, strain TOR2, stronger effect = lower value",1 (inactive)
same,normalized growth,"locus YLR039C, strain RIC1, stronger effect = lower value",0.172 (active)
same,normalized growth,"locus YLR058C, strain SHM2 (second series), stronger effect = lower value",0.909 (active)
same,normalized growth,"locus YLR085C, strain ARP6, stronger effect = lower value",0.0735 (active)
same,normalized growth,"locus YLR113W, strain HOG1, stronger effect = lower value",0.76 (active)
same,normalized growth,"locus YLR133W, strain CKI1, stronger effect = lower value",0.959 (inactive)
same,normalized growth,"locus YLR262C, strain YPT6, stronger effect = lower value",0.111 (active)
same,normalized growth,"locus YLR403W, strain SFP1, stronger effect = lower value",0.967 (inactive)
same,normalized growth,"locus YML070W, strain DAK1, stronger effect = lower value",0.949 (inactive)
same,normalized growth,"locus YML094W, strain GIM5, stronger effect = lower value",0.493 (active)
same,normalized growth,"locus YMR001C, strain CDC5, stronger effect = lower value",0.946 (inactive)
same,normalized growth,"locus YMR205C, strain PFK2 (second series), stronger effect = lower value",0.965 (inactive)
same,normalized growth,"locus YMR219W, strain ESC1, stronger effect = lower value",0.909 (active)
same,normalized growth,"locus YMR263W, strain SAP30, stronger effect = lower value",0.853 (active)
same,normalized growth,"locus YMR277W, strain FCP1, stronger effect = lower value",0.957 (inactive)
same,normalized growth,"locus YMR307W, strain GAS1, stronger effect = lower value",0.109 (active)
same,normalized growth,"locus YNL006W, strain LST8, stronger effect = lower value",0.959 (inactive)
same,normalized growth,"locus YNL020C, strain ARK1, stronger effect = lower value",0.948 (inactive)
same,normalized growth,"locus YNL153C, strain GIM3, stronger effect = lower value",0.665 (active)
same,normalized growth,"locus YNL161W, strain CBK1, stronger effect = lower value",0.953 (inactive)
same,normalized growth,"locus YNL183C, strain NPR1, stronger effect = lower value",0.912 (inactive)
same,normalized growth,"locus YNL207W, strain RIO2, stronger effect = lower value",0.953 (inactive)
same,normalized growth,"locus YNL222W, strain SSU72, stronger effect = lower value",0.956 (inactive)
same,normalized growth,"locus YNL298W, strain CLA4 (second series), stronger effect = lower value",0.0782 (active)
same,normalized growth,"locus YNL307C, strain MCK1 (second series), stronger effect = lower value",0.928 (inactive)
same,normalized growth,"locus YNL322C, strain KRE1, stronger effect = lower value",0.925 (active)
same,normalized growth,"locus YNR030W, strain Alg12, stronger effect = lower value",0.0728 (active)
same,normalized growth,"locus YOL006C, strain TOP1, stronger effect = lower value",0.107 (active)
same,normalized growth,"locus YOL078W, strain AVO1, stronger effect = lower value",0.948 (inactive)
same,normalized growth,"locus YOL136C, strain PFK27, stronger effect = lower value",0.946 (inactive)
same,normalized growth,"locus YOR061W, strain CKA2, stronger effect = lower value",0.965 (inactive)
same,normalized growth,"locus YOR119C, strain RIO1, stronger effect = lower value",1.01 (inactive)
same,normalized growth,"locus YOR231W, strain MKK1, stronger effect = lower value",0.914 (inactive)
same,normalized growth,"locus YOR329C, strain SCD5, stronger effect = lower value",0.952 (inactive)
same,normalized growth,"locus YPL031C, strain PHO85, stronger effect = lower value",0.944 (inactive)
same,normalized growth,"locus YPL055C, strain LGE1, stronger effect = lower value",0.618 (active)
same,normalized growth,"locus YPL153C, strain RAD53, stronger effect = lower value",0.954 (inactive)
same,normalized growth,"locus YPL204W, strain HRR25, stronger effect = lower value",0.943 (inactive)
same,normalized growth,"locus YPL209C, strain IPL1, stronger effect = lower value",0.953 (inactive)
same,normalized growth,"locus YPL241C, strain CIN2, stronger effect = lower value",0.0682 (active)
same,normalized growth,"locus YPL256C, strain CLN2, stronger effect = lower value",0.825 (active)
same,normalized growth,"locus YPR025C, strain CCL1, stronger effect = lower value",0.943 (inactive)
same,normalized growth,"locus YPR106W, strain ISR1, stronger effect = lower value",0.951 (inactive)
same,normalized growth,"locus YPR111W, strain DBF20, stronger effect = lower value",0.931 (inactive)
same,normalized growth,"locus YPR135W, strain CTF4, stronger effect = lower value",0.148 (active)
same,normalized growth,"strain NNK1, stronger effect = lower value",0.948 (inactive)
same,normalized growth,"strain TSCII, stronger effect = lower value",0.949 (inactive)
